Measurements reported in PubChem BioAssay AID1159580 (chemical genetic matrix, 2015).
Where “and” joins values, the source holds several entries; their conditions need not be identical. Equal values may be shown once. Out of some 5,500 compounds screened, about 2,000 (36%) were called active. Roughly 18% stayed inconclusive and do not appear here. No stated cut-off is given here; in the data, active means normalized growth mostly below about 0.91 (no sharp cut-off); inconclusive means no clear call, values can overlap the other calls; inactive means mostly above about 0.92. Some of the results follow.

Test: chemical genetic growth profiling, strain panel (AID 1159580);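 further: tested at 20 µM; growth read once vehicle control cultures reached saturation at 30 °C; 1 = growth at the plate median or of vehicle wells; lower values mean less growth of the strain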
Settings: S. cerevisiae deletion strains, growth OD

Measured: normalized growth

CC(C(=O)O)c1cccc(C(=O)c2ccccc2)c1 (stereo not drawn)
inactive: locus YAL013W, strain DEP1, active compounds read low 1.01 | locus YAL021C, strain ccr4, active compounds read low 0.995 | locus YAL026C, strain drs2, active compounds read low 0.981 | locus YAL030W, strain snc1, active compounds read low 0.997 | locus YAL040C, strain CLN3, active compounds read low 1 | locus YBL061C, strain skt5, active compounds read low 0.998 | locus YBR009C, strain hhf1, active compounds read low 0.979 | locus YBR021W, strain FUR4, active compounds read low 1.01 | locus YBR023C, strain chs3, active compounds read low 0.985 | locus YBR171W, strain sec66, active compounds read low 0.98 | locus YBR229C, strain ROT2, active compounds read low 1 | locus YBR231C, strain swc5, active compounds read low 1 | locus YBR279W, strain paf1, active compounds read low 0.972 | locus YCL011C, strain gbp2, active compounds read low 0.991 | locus YCL016C, strain dcc1, active compounds read low 0.969 | locus YCL029C, strain bik1, active compounds read low 0.962 | locus YCL061C, strain MRC1 (second series), active compounds read low 1.01 | locus YCL069W, strain vba3, active compounds read low 0.983 | locus YCR088W, strain abp1, active compounds read low 0.989 | locus YDL005C, strain med2, active compounds read low 0.98 | locus YDL035C, strain GPR1, active compounds read low 1 | locus YDL040C, strain nat1, active compounds read low 0.986 | locus YDL074C, strain BRE1, active compounds read low 1.06 | locus YDL101C, strain DUN1, active compounds read low 1 | locus YDL134C, strain PPH21, active compounds read low 0.994 | locus YDL185W, strain tfp1, active compounds read low 0.941 | locus YDL192W, strain arf1, active compounds read low 0.978 | locus YDR001C, strain nth1, active compounds read low 0.983 | locus YDR069C, strain doa4, active compounds read low 0.984 | locus YDR101C, strain arx1, active compounds read low 1.02 | locus YDR137W, strain rgp1, active compounds read low 0.953 | locus YDR159W, strain sac3, active compounds read low 0.928 | locus YDR162C, strain NBP2, active compounds read low 0.979 | locus YDR195W, strain ref2 1.02 | locus YDR297W, strain sur2, active compounds read low 0.982 | locus YDR318W, strain mcm21, active compounds read low 0.969 | locus YDR334W, strain swr1, active compounds read low 0.984 | locus YDR335W, strain msn5, active compounds read low 1.01 | locus YDR363W, strain ESC2, active compounds read low 0.998 | locus YDR388W, active compounds read low 0.989 | locus YDR392W, strain spt3, active compounds read low 0.871 | locus YDR502C, strain sam2, active compounds read low 1 | locus YEL003W, strain gim4, active compounds read low 1 | locus YEL037C, strain rad23, active compounds read low 0.987 | locus YEL061C, strain CIN8 (second series), active compounds read low 0.996 | locus YEL061C, strain CIN8, active compounds read low 1 | locus YER002W, strain NOP16, active compounds read low 0.992 | locus YER015W, strain faa2, active compounds read low 0.966 | locus YER016W, strain bim1, active compounds read low 0.974 | locus YER110C, active compounds read low 0.957 | locus YER111C, strain swi4, active compounds read low 0.979 | locus YER155C, strain BEM2 (second series), active compounds read low 0.986 | locus YER155C, strain BEM2, active compounds read low 0.994 | locus YER167W, strain BCK2, active compounds read low 1 | locus YFR010W, strain ubp6, active compounds read low 1 | locus YGL078C, strain dbp3, active compounds read low 0.99 | locus YGL086W, strain mad1, active compounds read low 1.01 | locus YGL167C, strain pmr1, active compounds read low 0.991 | locus YGL173C, strain kem1, active compounds read low 1.01 | locus YGL227W, strain vid30, active compounds read low 1 | locus YGL240W, strain doc1, active compounds read low 0.995 | locus YGL248W, strain PDE1, active compounds read low 1.02 | locus YGL253W, strain hxk2, active compounds read low 0.984 | locus YGR078C, strain PAC10, active compounds read low 1.02 | locus YGR135W, strain pre9, active compounds read low 0.958 | locus YGR229C, strain SMI1, active compounds read low 1.01 | locus YGR252W, strain gcn5, active compounds read low 1.03 | locus YHR013C, strain ard1, active compounds read low 0.964 | locus YHR027C, strain rpn1, active compounds read low 1.01 | locus YHR030C, strain SLT2, active compounds read low 0.982 and 1.04 | locus YHR079C, strain IRE1 (second series), active compounds read low 0.974 | locus YHR079C, strain IRE1, active compounds read low 1.04 | locus YHR094C, strain hxt1, active compounds read low 0.979 | locus YHR129C, strain ARP1, active compounds read low 0.987 | locus YHR142W, strain chs7, active compounds read low 0.966 | locus YHR200W, strain rpn10, active compounds read low 0.955 | locus YIL066C, strain RNR3, active compounds read low 1.02 | locus YIL073C, strain SPO22, active compounds read low 0.868 | locus YIL125W, strain kgd1, active compounds read low 0.984 | locus YIR030C, strain dcg1, active compounds read low 0.961 | locus YJL092W, strain hpr5, active compounds read low 0.997 | locus YJL095W, strain BCK1 (second series), active compounds read low 0.978 | locus YJL095W, strain BCK1, active compounds read low 1.05 and 1.01 | locus YJL115W, strain asf1, active compounds read low 0.98 | locus YJL129C, strain trk1, active compounds read low 0.942 | locus YJL134W, strain LCB3, active compounds read low 0.991 | locus YJL154C, strain vps35, active compounds read low 0.982 | locus YJL164C, strain tpk1, active compounds read low 0.985 | locus YJL166W, strain qcr8, active compounds read low 0.999 | locus YJL168C, strain set2, active compounds read low 0.978 | locus YJL187C, strain SWE1 (second series), active compounds read low 1.03 | locus YJR043C, strain POL32, active compounds read low 1.03 | locus YJR066W, strain TOR1, active compounds read low 0.965
